Here are results for 11 substances from ChEMBL document CHEMBL1201862, “PubChem BioAssay data set” (2004).

Screen size: about 58,000 sequences; about 3,500 (6%) were called active. No stated cut-off is given here; in the data, active = GI50 up to about 1.1 µM and inactive = higher. The list is a sample of the results. Entries with a potency or affinity are not part of this list.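 Cultured in 96-well plates, cells were exposed to test compound for 48 hours across five concentrations. Here, GI50 denotes the concentration required for 50% inhibition of growth.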

The assay concerns SN12C. Nature of the assay: NCI tumour cell line growth inhibition, 48 h.
Take “[Bis(aminomethyl)pentamethylenesilane]dichloropaltinum(II), CHEMBL2146202”: the GI50 was found to be 1.87 µM.

Substance “[Bis(aminomethyl)pentamethylenesilane]tetrachloropaltinum(IV), CHEMBL2146204” displayed a GI50 of 2 µM.

Take “[Bis(aminomethyl)tetramethylenesilane]tetrachloropaltinum(IV), CHEMBL2146189”: the GI50 stood at 2.64 µM.

On to “cis-Bis[[(trimethylsilyl)methyl]amino]tetrachloroplatinum(IV), CHEMBL2146191”, for which the GI50 was 13.1 µM.

On to “[Bis(aminomethyl)dimethylsilane]tetrachloroplatinum(IV), CHEMBL2146190”, for which the GI50 turned out to be 8.45 µM.

In turn, “[Bis(aminomethyl)tetramethylenesilane]dichloropaltinum(II), CHEMBL2146205” displayed a GI50 of 23.9 µM.

On to “mu-(1,7-nanodiamine-N,N')bis-(cis-aminedichloroplatimum (II)), CHEMBL2146215”, for which the GI50 stood at 0.387 µM.

The substance “[Bis(aminomethyl)dimethylsilane]dichloroplatinum (II), CHEMBL2146201” had a GI50 of 32.4 µM.

In turn, “[Bis(aminomethyl)diethylsilane]tetrachloroplatinum(IV), CHEMBL2146203” came in with a GI50 of 2.34 µM.

The substance “[Bis(aminomethyl)ethylmethylsilane]tetrachloroplatinum(IV), CHEMBL2146192” registered a GI50 of 4.25 µM.

In turn, CISPLATIN, CHEMBL11359 returned a GI50 of 4.83 µM.
